Source: PubChem BioAssay
Active and inactive are the calls of the source.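 Rule for the calls, unless noted: active = inhibition of the reporter signal at or above 50%; inactive = inhibition below 50%.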

Columns and labels:
[1] = inhibitors of TNFa-induced NFkB p65 translocation, primary screen, imaging, HUVEC, MLSMR starter and 10KST1 sets (AID 438;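 active = inhibition above 20% together with a positive visual image hit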;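 note: compound added about 3h40 before a 20 min TNFalpha stimulation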;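 for inhibition: signal is the nuclear over cytoplasmic p65 intensity ratio per well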); details: HUVEC TNFa-induced p65 nuclear translocation; cell count: measured here: nuclei count (cytotoxicity indicator), at 2.08 µM; inhibition: at 2 µM, stronger effect = higher value, 0% TNFa-plus-vehicle, 100% no-TNFa wells
[2] = inhibitors of mutant huntingtin aggregation, primary screen, imaging, exon1htt(103Q)mCFP cells, high-content imaging (AID 483;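 active = visual image review flags a hit and inhibition of aggregation exceeds 20%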;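 note: compound exposure lasted 3 days before fixation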;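 for nuclei count: percent of the per-plate median nuclei count of sample wells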); details: exon1htt(103Q)mCFP cell line, aggregate imaging, at 2 µM; inhibition of aggregation: stronger effect = higher value; nuclei count: measured here: cell count, toxicity
[3] = inhibitors of E-selectin induction by TNFa, primary screen, imaging, HUVEC, immunofluorescence, MLSMR starter and 10KST1 sets (AID 487;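 active = visually confirmed hit in the image check and inhibition above 20%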;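 for inhibition: signal is fraction of cell area covered by stained E-selectin grains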;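 for nuclei count: 100% = median nuclei count of all wells on the same plate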); details: HUVEC TNFalpha-induced E-selectin immunofluorescence imaging, at 2 µM; inhibition: stronger effect = higher value; nuclei count: measured here: cell number, toxicity
[4] = target: Voltage-gated potassium channel subunit beta-2 (Rattus norvegicus) (UniProt P62483); test: KvBeta enzyme negative modulators, primary screen, biochemical, NADPH fluorescence (AID 622;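 active = fluorescence slope higher than the sample average by over 3 SD, cut at about -0.22 in these data, passing the limit was not always enough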;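 note: slope of raw intensity against log time taken from 70 to 1610 s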); details: recombinant KvBeta, 4-cyanobenzaldehyde reduction, at 10 µM, stronger effect = higher value
[5] = target: Voltage-gated potassium channel subunit beta-2 (Rattus norvegicus) (UniProt P62483); test: KvBeta positive modulators, primary screen, biochemical, NADPH fluorescence (AID 623;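 active = NADPH fluorescence slope more negative than the mean of all samples by about 3 SD, 99.7% confidence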;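 note: fluorescence intensity change per second fitted from 20 to 320 s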); details: Recombinant KvBeta, NADPH fluorescence decrease slope, 10 min; at 10 µM; stronger effect = lower value
[6] = target: Alpha-2C adrenergic receptor (Homo sapiens) (UniProt P18825); test: modulators of alpha2C/GIRK thallium flux, primary screen, cell-based, HEK293 alpha2C/GIRK1/2 (AID 624;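 active = fluorescence slope after compound addition differing from the mean of all screened samples at 99.7% confidence, in either direction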;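 note: slope of fluorescence ratio to pre-addition baseline per second over 15 to 24 s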); details: thallium flux BTC fluorescence, at 10 µM, actives lie on both sides
[7] = inhibitors of Sendai virus-induced IRF3 signaling, primary screen, TLR/RLR signaling modifier project, cell-based, Sendai virus stimulus, luciferase, 10K MLSCN set (AID 602276;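 active = inhibition at or above 50% at 10 µM; inactive = inhibition below 50%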;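 note: firefly luciferase from ISG56 promoter only with Renilla not read in this screen; 0% = Sendai virus plus DMSO and 100% = medium plus DMSO without virus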); details: HEK293 RL24 IRF3 luciferase reporter, at 10 µM, stronger effect = higher value
[8] = inhibitors of poly I:C-induced TLR3 signaling, primary screen, cell-based, poly I:C stimulus, luciferase, 10K MLSCN set (AID 602277); details: HEK293-TLR3 RL24 IRF3 luciferase reporter, at 10 µM, stronger effect = higher value

Chain of Voltage-gated potassium channel subunit beta-2 (Rattus norvegicus) (P62483 whole entry, looked up): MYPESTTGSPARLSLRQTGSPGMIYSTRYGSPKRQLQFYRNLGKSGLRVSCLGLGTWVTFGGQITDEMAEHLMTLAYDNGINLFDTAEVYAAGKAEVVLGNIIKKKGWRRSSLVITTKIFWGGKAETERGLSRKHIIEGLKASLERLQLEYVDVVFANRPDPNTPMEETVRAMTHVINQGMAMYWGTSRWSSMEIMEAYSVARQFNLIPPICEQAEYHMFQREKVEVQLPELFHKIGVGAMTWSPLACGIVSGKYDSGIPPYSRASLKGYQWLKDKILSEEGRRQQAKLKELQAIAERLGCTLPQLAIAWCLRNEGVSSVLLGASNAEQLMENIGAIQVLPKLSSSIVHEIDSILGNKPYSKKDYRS
Chain of Alpha-2C adrenergic receptor (Homo sapiens) (P18825 whole entry, looked up): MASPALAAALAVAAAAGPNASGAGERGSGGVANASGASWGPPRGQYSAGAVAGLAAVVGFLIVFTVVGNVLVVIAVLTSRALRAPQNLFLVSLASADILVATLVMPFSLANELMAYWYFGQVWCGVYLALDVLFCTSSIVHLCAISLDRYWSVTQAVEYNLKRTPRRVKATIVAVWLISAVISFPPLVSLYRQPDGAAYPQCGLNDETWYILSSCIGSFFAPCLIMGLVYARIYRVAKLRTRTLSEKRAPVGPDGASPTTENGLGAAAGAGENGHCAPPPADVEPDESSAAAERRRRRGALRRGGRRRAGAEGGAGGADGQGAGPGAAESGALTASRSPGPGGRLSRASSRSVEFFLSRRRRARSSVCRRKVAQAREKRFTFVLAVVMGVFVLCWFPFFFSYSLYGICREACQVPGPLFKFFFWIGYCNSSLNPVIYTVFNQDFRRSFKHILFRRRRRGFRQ

Row | Compound | cell count [1] | inhibition [1] | inhibition of aggregation [2] | nuclei count [2] [%] | inhibition [3] | nuclei count [3] [%] | fluorescence slope [4] | NADPH fluorescence slope [5] | slope [6] | inhibition [7] | inhibition [8]
1 | O=C(Nc1cnn(Cc2ccc(F)cc2)c1)c1cnccn1 | 582 | -17% (inactive) | -7.5% (inactive) | 109 | -94.9% (inactive) | 120 | -0.504 (inactive) | -4.3e-05 (inactive) | 0.00522 (inactive) | 4.25% (inactive) | 8.05% (inactive)
2 | COc1cc(NC(=O)CSCc2cnn(-c3ccccc3)c2-n2cccc2)cc(OC)c1 | 662 | 6.1% (inactive) | 9.3% (inactive) | 97.9 | -32% (inactive) | 98.1 | -0.315 (inactive) | -7.1e-05 (inactive) | 0.00868 (inactive) | 15.7% (inactive) | 11.2% (inactive)
3 | COc1cccc(C2CC(=O)Nc3c2c(=O)n(C)c(=O)n3C)c1OC (centres undefined) | 499 | 2.4% (inactive) | -11.6% (inactive) | 39.6 | -17.6% (inactive) | 112 | -0.536 (inactive) | 2e-06 (inactive) | 0.00679 (inactive) | -4.94% (inactive) | 16.2% (inactive)
4 | CCOc1ccc(-c2nnc(SCC(=O)N3CCN(c4ccccc4)CC3)o2)cc1 | 672 | -8.6% (inactive) | 8.1% (inactive) | 101 | -59.7% (inactive) | 109 | -0.559 (inactive) | 2.1e-05 (inactive) | 0.0058 (inactive) | 2.37% (inactive) | 14.8% (inactive)
5 | Fc1ccccc1Cn1nnc2c(-n3ccnc3)ncnc21 | 573 | -1.6% (inactive) | -7.5% (inactive) | 103 | -55.2% (inactive) | 106 | -0.519 (inactive) | 3.6e-05 (inactive) | 0.00439 (inactive) | -9.4% (inactive) | -13.8% (inactive)
6 | Cc1onc(-c2c(Cl)cccc2Cl)c1C(=O)NCC1CCCO1 (centres undefined) | 394 | 6.8% (inactive) | 15.4% (inactive) | 87.4 | -10.7% (inactive) | 113 | -0.519 (inactive) | 1.7e-05 (inactive) | 0.00578 (inactive) | -10.3% (inactive) | 10.7% (inactive)
7 | COc1ccccc1CN1CCCC(C(=O)N(C)Cc2ccccc2)C1 (centres undefined) | 739 | -3.4% (inactive) | 23.6% (inactive) | 99.1 | -218% (inactive) | 126 | -0.37 (inactive) | -9.6e-06 (inactive) | 0.00506 (inactive) | 7.15% (inactive) | 33.5% (inactive)
8 | CCOc1nc(OCC)nc(N2CCC(C)CC2)n1 | 499 | 9.1% (inactive) | 5.9% (inactive) | 106 | -118% (inactive) | 138 | -0.242 (inactive) | -3.2e-05 (inactive) | 0.005 (inactive) | 16.6% (inactive) | 20.5% (inactive)
9 | Cc1nnc(NC(=O)CSc2cn(CCNC(=O)c3ccccc3)c3ccccc23)s1 | 651 | -9.6% (inactive) | 28.2% (inactive) | 70.8 | -12.7% (inactive) | 106 | -0.452 (inactive) | 5.8e-06 (inactive) | 0.00437 (inactive) | -1.29% (inactive) | -44.3% (inactive)
10 | O=C1CCCN1Cc1ncnn1-c1ccccc1 | 453 | -1.8% (inactive) | 10.2% (inactive) | 114 | -85.8% (inactive) | 131 | -0.349 (inactive) | -6.8e-05 (inactive) | 0.00512 (inactive) | 7.63% (inactive) | 3.72% (inactive)
11 | O=C(Nc1ccc(N2CCN(Cc3ccccc3Cl)CC2)cc1)c1cccnc1 | 630 | -4.2% (inactive) | 15.2% (inactive) | 65.6 | -27% (inactive) | 102 | -0.478 (inactive) | 1.4e-05 (inactive) | 0.00649 (inactive) | -23.5% (inactive) | -14.5% (inactive)
12 | CCN(CC)CCn1c(OC)cc(=O)[nH]c1=O | 411 | 5.3% (inactive) | -27.5% (inactive) | 108 | -137% (inactive) | 114 | -0.503 (inactive) | 1.6e-06 (inactive) | 0.00433 (inactive) | 10.7% (inactive) | 18.4% (inactive)
13 | CC(C)Cn1c(CN2CCN(c3ccccc3F)CC2)nc2c1c(=O)[nH]c(=O)n2C | 664 | -7.7% (inactive) | -8.3% (inactive) | 101 | -7.3% (inactive) | 103 | -0.521 (inactive) | -3.3e-05 (inactive) | 0.00688 (inactive) | 10.6% (inactive) | 19.7% (inactive)
14 | CN1CCN(Cc2nc3c(c(=O)[nH]c(=O)n3C)n2CCc2ccccc2)CC1 | 632 | 7.4% (inactive) | 6.7% (inactive) | 99.2 | -34.7% (inactive) | 119 | -0.436 (inactive) | -1.6e-05 (inactive) | 0.00646 (inactive) | 3.33% (inactive) | 39.3% (inactive)
